In the library only some 21% were active in any assay of this set; here they are far more common.
CHX counter: affects cycloheximide protein synthesis inhibition readout, counter-screen; max response, %; AID 2314; 300,000 compounds, 12% hits; cell reporter, cycloheximide protein synthesis inhibition counterscreen; in the data active = max response mostly above about 13%, no sharp cut-off; inactive = mostly below about 14%; also: read at 38.3 µM for the half of the compounds with a filed dose
Shiga toxin inh: blocks Shiga toxin action in Vero cells; Vero cells, Shiga toxin protein synthesis inhibition reporter; inhibition, % at 38.7 µM; 290,000 compounds, 9.2% hits; AID 2315; in the data active = inhibition mostly above about 28%, no sharp cut-off; inactive = mostly below about 43%
HCMV inh: blocks human cytomegalovirus replication; HFF cells, HCMV-luciferase reporter, 72 h; active compounds read low; activity change, negative = inhibition, % at 57.5 µM; 410,000 compounds, 4.5% hits; AID 1259415; in the data active = activity change below about -60%; inconclusive = no clear call, values can overlap the other calls; inactive = above about -39%
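Steps: HFFs plated, 16 h 37C; compounds added; HCMV-luciferase added to MOI 1 PFU/cell; 72 h 37C; OneGlo reagent, 5 min room temperature; luminescence read, normalized to controls.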
Pf growth 96h: P. falciparum growth inhibition at 96 hours | P. falciparum luciferase reporter growth, 96 h | Potency, µM (top dose mostly 28.7 µM), hits mostly inhibitors | 320,000 compounds, 6.9% hits | AID 504834
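P. falciparum expressing integrated firefly luciferase, in erythrocytes at 2% hematocrit, 0.05% parasitemia, incubated with compounds 96 h at 37 C, 5% CO2. Growth inhibition read as loss of luminescence; two-generation exposure targets delayed-death apicoplast inhibitors.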
HCV inh: HCV inhibition | Potency, µM (series often up to 41.8 µM), most hits filed as inhibitors | Huh7.5.1 HCVcc-Cre infection, luciferase reporter, 44 h | 340,000 compounds, 3.4% hits
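Infectious HCVcc-Cre (~0.5 moi) was added to cells just after compound, with cells seeded 4 h earlier at 1,000 per well. Luciferase activity after 44 h culture reported infection; substrate was incubated 15 min at room temperature before reading.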
Pf growth 48h: inhibits P. falciparum growth in the first generation, 48 h. P. falciparum luciferase growth in erythrocytes, 48 h. Potency, µM (series often up to 28.7 µM), most hits filed as inhibitors. 310,000 compounds, 5.9% hits. AID 504832
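Firefly luciferase activity from engineered P. falciparum reports growth; inhibitors lower the luminescent signal. Cultures contained 2% hematocrit erythrocytes at 0.1% final parasitemia.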
Of the large screens only hits and unclear results are named; the others gave an inactive call. Unless noted, calls follow the shape of the dose curve; as a rule, active = well fitted inhibition curve with a large enough effect; inconclusive = small, poorly fitted or top-dose-only effect, or another doubt; inactive = no such curve, though single readings can be large or run the other way.

Cc1oc(-c2ccccc2)nc1Cn1cccc1C1=NC(c2ccccc2)CO1 (centres undefined)	Pf growth 96h 5.2µM, HCV inh inconclusive, Pf growth 48h inconclusive
Cc1ccc(S(=O)(=O)Nc2cccc(C(=O)NCC3(N4CCCCC4)CCCCC3)c2)cc1F	Pf growth 96h inconclusive, Pf growth 48h inconclusive (no result: CHX counter, Shiga toxin inh)
COc1cc(CNc2nc3c(C)cc(C)cc3s2)ccc1O	CHX counter 25, Shiga toxin inh 48, HCV inh inconclusive (no result: Pf growth 48h)
CC1C/C(=N/N=C2/NC(=O)CS2)CC(C)(C)C1 (centres undefined)	Pf growth 96h 10.4µM
CCCCN(CCCC)CCNC(=O)c1cn(C)c2ccc(S(=O)(=O)N3CCOCC3)cc2c1=O	none (no result: CHX counter, Shiga toxin inh, Pf growth 96h, HCV inh, Pf growth 48h)
CCOC(=O)N1CCC(NC(=O)c2ccc3c(c2)N(C)CCS3)CC1	Pf growth 96h inconclusive, Pf growth 48h 11.7µM
COc1ccc2[nH]c3c(c2c1)CCN1C(=O)N([C@@H](C)C(=O)NC2CCN(Cc4ccccc4)CC2)C(=O)[C@]31C	Pf growth 96h inconclusive, HCV inh inconclusive, Pf growth 48h inconclusive
COc1cccc(-n2nc(C#N)c(Cl)cc2=O)c1	HCMV inh -96, HCV inh inconclusive
Nc1nc(C23CC4CCC(CC(C4)C2)C3)cs1	HCMV inh inconclusive, Pf growth 48h inconclusive
CCCc1ccc2oc(C(=O)N(C)Cc3cnccn3)c(C)c2c1	Pf growth 96h 10µM
COc1ccc(/C=N\NC(=O)c2cc(O)c(O)c(O)c2)cc1COc1ccc(C(=O)OCC(C)C)cc1	Pf growth 96h inconclusive, HCV inh 5.6µM, Pf growth 48h 2.9µM
COc1ccc(/C=C/C(=O)Nc2cccc(F)c2)cc1S(=O)(=O)N1CCOCC1	CHX counter 28, HCMV inh inconclusive, Pf growth 96h 6.6µM, HCV inh 10µM, Pf growth 48h inconclusive
S=C(Nc1cccc(Cl)c1Cl)NC1CCN(Cc2ccccc2)CC1	HCMV inh -66, HCV inh inconclusive, Pf growth 48h inconclusive
CCCOc1c(Br)cc(C(=O)OCC(=O)NC2CC2)cc1OC	HCV inh inconclusive (no result: CHX counter, Shiga toxin inh)
COc1ccc(CC(=O)Nc2ccc(C(=O)Nc3ccccc3C(=O)O)cc2)cc1OC	CHX counter 23, Pf growth 96h inconclusive
c1ccc2nc3c(cc2c1)CCCCC3	CHX counter 30, Shiga toxin inh 44
O=C(NC1CCCN(Cc2ccc(Cl)cc2)C1)c1ccccc1C(F)(F)F (centres undefined)	Pf growth 96h 4.65µM, Pf growth 48h inconclusive
CCc1nnc(NC(=O)COc2ccccc2[N+](=O)[O-])s1	CHX counter 10
Cc1ccnc(NC(=O)Cn2cc([N+](=O)[O-])cn2)c1	CHX counter 43, Shiga toxin inh 89
O=C(Nc1cccc(-c2cccc(Cl)c2)c1)C1CCN(Cc2ccon2)CC1	Pf growth 96h 8.3µM, HCV inh inconclusive
Cc1cccc2sc(NC(=O)C3CCCO3)nc12 (centres undefined)	CHX counter 32, Shiga toxin inh 111, Pf growth 96h inconclusive, HCV inh inconclusive
CCCCCCCNC(=O)C1(CC2CC(c3ccc(Cl)cc3)=NO2)CCN(C(=O)CCCCCBr)CC1 (centres undefined)	Pf growth 96h 11.7µM
CC1CCc2cc(F)ccc2N1C(=O)CSc1nnc2c(n1)[nH]c1ccccc12 (centres undefined)	HCMV inh -76, Pf growth 96h inconclusive, HCV inh inconclusive, Pf growth 48h 1.5µM
C[C@@H]1CN([C@@H](C)CO)C(=O)Cc2cc(NC(=O)Nc3ccc4c(c3)OCO4)ccc2O[C@@H]1CN(C)C(=O)NC1CCCCC1	none (no result: CHX counter, Shiga toxin inh, Pf growth 96h, Pf growth 48h)
CCCCNS(=O)(=O)c1ccc2nc(SCC(=O)c3ccccc3OC)[nH]c2c1	HCMV inh -79, HCV inh inconclusive (no result: Pf growth 48h)
CC(NC(=O)CNC(=S)N(Cc1cccs1)C1CCCC1)c1ccccc1 (centres undefined)	HCMV inh inconclusive, Pf growth 48h inconclusive
Cc1cc(S(=O)(=O)NCCc2ccccc2)c(C)s1	HCMV inh -97.5, HCV inh inconclusive
Cc1cccc(N(CC(=O)NC2CCCC2)C(=O)c2cc3cc4cccc(C)c4nc3s2)c1C	Pf growth 96h inconclusive, HCV inh inconclusive, Pf growth 48h inconclusive
NC(=O)c1c(NC(=O)CN2CCOCC2)sc2c1CCC2	none
CCC(C)(C)n1nnnc1C(c1ccccc1OC)N1CCN(C(=O)c2ccco2)CC1 (centres undefined)	CHX counter 11, Pf growth 48h 1.9µM
C=C(C)CN(CC)C(=O)CCc1nnc(CCc2c[nH]c3ccccc23)o1	HCMV inh inconclusive
CN(c1ccccc1)c1ncnc2c1ncn2C	none (no result: CHX counter, Shiga toxin inh, Pf growth 96h, Pf growth 48h)
O=C(Nc1ccc2c(c1)OCCO2)c1cccnc1	CHX counter 25, Shiga toxin inh 59, Pf growth 96h inconclusive
Cc1ccc2nc(SCC(=O)N3N=C(c4cccs4)CC3c3ccc(F)cc3)nc(=O)n2c1 (centres undefined)	none (no result: CHX counter, Shiga toxin inh, Pf growth 96h, HCV inh, Pf growth 48h)
COc1ccccc1CCNC(=O)C(C)n1nc(C)c2c(C)n(-c3ccccc3)nc2c1=O (centres undefined)	Pf growth 96h 12µM
Oc1ccc2ccccc2c1CNc1ccccc1	none (no result: CHX counter, Shiga toxin inh, Pf growth 96h, Pf growth 48h)
C=CCNC(=O)c1ccc(C(=O)c2ccccc2)cc1	CHX counter 24, Shiga toxin inh 110
COc1cc(C(=O)N/N=c2/sc3ccccc3n2C)cc(OC)c1OC	Pf growth 96h inconclusive
CCOc1ccc(NS(=O)(=O)c2ccc3c(c2)N(C(C)=O)CC3)cc1	none
O=C1Nc2ccccc2/C1=N/c1sc2c(c1C(=O)NCCc1ccccc1)CCCC2	Shiga toxin inh 39, HCV inh inconclusive, Pf growth 48h inconclusive
COc1cccc(C2=CC(c3ccccc3)n3nnnc3N2)c1 (centres undefined)	none
Cc1ccccc1C(=O)Nc1cccc(NC(=S)NC(=O)c2cccs2)c1	HCV inh inconclusive, Pf growth 48h inconclusive
CCS(=O)(=O)N1CCN(c2ccc([N+](=O)[O-])c(NCc3cccnc3)c2)CC1	none
CCCCCCCC(=O)NC1=NC(=O)C(C)(C)S1	none
COc1ccc(-c2csc(NC(=S)NC(=O)c3cccs3)n2)cc1Br	HCMV inh inconclusive
S=C(NCCc1ccccc1)Nc1ccccc1Cl	HCMV inh -64, Pf growth 96h inconclusive, Pf growth 48h inconclusive
CN(c1ccccc1)c1nc(-n2ccnc2)nc(-n2ccnc2)n1	HCV inh inconclusive, Pf growth 48h inconclusive (no result: Pf growth 96h)
COC(=O)N1C(=O)[C@](c2ccc(Cl)cc2)(C(C)C)N1C(=O)OC	none
O=C(C[C@H]1C/C=C\CC[C@H](Cc2ccc(F)cc2)C(=O)OC[C@H]2CCCN2C1=O)NCCO	HCV inh inconclusive (no result: CHX counter, Shiga toxin inh, Pf growth 96h, Pf growth 48h)
COc1ccc(C(CC(=O)N2CCCCC2)c2c(OC)cc(OC)c3c(-c4ccccc4)cc(=O)oc23)cc1 (centres undefined)	Pf growth 96h 13.1µM, HCV inh inconclusive, Pf growth 48h 11.7µM
c1ccc(-n2nnc3cnccc32)cc1	CHX counter 24, Pf growth 96h inconclusive
CCOC(=O)c1[nH]c(C)c(CCC(=O)Nc2cc(Cl)c(OC)cc2OC)c1C	none (no result: CHX counter, Shiga toxin inh, Pf growth 96h, HCV inh, Pf growth 48h)
Fc1ccccc1NC(=S)NCCc1cccc(Cl)c1	CHX counter 40, Shiga toxin inh 78, HCMV inh inconclusive, Pf growth 96h inconclusive

Assay outcomes from PubChem BioAssay.
